Active and inactive are the calls of the source.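 How the source made its calls: active means compounds whose dose series gives a full or clear partial fitted curve of increased nuclear translocation; inconclusive means weak partial curve or effect only at the top dose; inactive means no dose-dependent translocation response.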
Biological target: Glucocorticoid receptor (Homo sapiens) (UniProt P04150)
Test: GR-GFP Redistribution (AID 450)
Conditions: U2OS GR-GFP nuclear translocation, laser cytometry, 2 h; series mostly up to 20.6 µM
Potency means the concentration at half of the fitted maximal effect.

Glucocorticoid receptor (Homo sapiens), sequence (P04150 whole entry, looked up): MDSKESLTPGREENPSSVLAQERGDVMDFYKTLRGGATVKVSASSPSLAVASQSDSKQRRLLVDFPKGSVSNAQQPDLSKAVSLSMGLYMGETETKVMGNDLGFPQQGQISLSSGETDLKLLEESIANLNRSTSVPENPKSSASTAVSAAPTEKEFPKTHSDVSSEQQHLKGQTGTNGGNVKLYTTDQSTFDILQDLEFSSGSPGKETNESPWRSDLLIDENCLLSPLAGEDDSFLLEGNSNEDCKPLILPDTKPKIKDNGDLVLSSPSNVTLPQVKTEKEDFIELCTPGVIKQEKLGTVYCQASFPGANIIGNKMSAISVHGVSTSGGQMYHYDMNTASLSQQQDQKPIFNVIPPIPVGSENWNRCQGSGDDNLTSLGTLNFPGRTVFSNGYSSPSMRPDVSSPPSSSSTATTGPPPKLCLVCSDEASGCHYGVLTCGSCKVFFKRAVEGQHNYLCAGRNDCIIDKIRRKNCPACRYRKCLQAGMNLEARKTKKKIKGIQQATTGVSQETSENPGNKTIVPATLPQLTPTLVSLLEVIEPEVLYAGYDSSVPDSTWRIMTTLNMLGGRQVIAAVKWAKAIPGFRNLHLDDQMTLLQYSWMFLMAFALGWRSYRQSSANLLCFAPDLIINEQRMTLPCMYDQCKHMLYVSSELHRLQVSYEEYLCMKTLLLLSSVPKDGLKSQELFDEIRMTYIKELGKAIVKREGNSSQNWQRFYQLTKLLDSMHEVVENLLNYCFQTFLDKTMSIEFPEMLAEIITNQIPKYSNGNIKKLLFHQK

Potency, inactive:
O=C(O)CC(NCc1ccco1)C(=O)OCCc1ccccc1 (stereo unspecified) > 20.6 µM
CN1CCN(/C=N/c2sc3c(c2C#N)CCCCC3)CC1 > 20.6 µM
O=C(CN1C(=O)c2ccccc2S1(=O)=O)c1ccccc1 > 20.6 µM
CCOC(=O)CC(=O)CSc1nc2c(cc1C#N)CCCCCC2 > 20.6 µM
Cc1cc(=O)oc(C)c1C(=O)NCC(C)C > 20.6 µM
O=S1CCCSC1c1cccnc1 (stereo unspecified) > 20.6 µM
Cn1c(=O)c2c(nc(NCCCO)n2Cc2cccc(C(F)(F)F)c2)n(C)c1=O > 20.6 µM
Cc1cc2c(c(=O)n1Cc1cccnc1)C(c1ccccc1)C(C#N)=C(N)O2 (stereo unspecified) > 20.6 µM
CCOC(=O)c1[nH]c2cc3c(cc2c1NC(=O)CN1CC(C)CC(C)C1)OCO3 (stereo unspecified) > 20.6 µM
CC(=O)NC1(C(F)(F)F)C(=O)Nc2c1c(=O)n(C)c(=O)n2C (stereo unspecified) > 20.6 µM
O=C(Cc1ccc(Cl)cc1)Nc1cccc(-c2nnc(-c3ccco3)o2)c1 > 20.6 µM
Cc1cc(=O)oc2cc(OCC(=O)NCc3cccnc3)ccc12 > 20.6 µM
Clc1ccc(-c2cn3c(n2)CCC3)cc1 > 20.6 µM
CCNC(=O)N(C(=O)NCC)n1c(C)nnc1C > 20.6 µM
COC(=O)c1ccc(=O)n(Cc2ccco2)c1 > 20.6 µM
CCCOc1ccc(N2C(=O)CC(N(Cc3ccc(S(N)(=O)=O)cc3)C(=O)CC)C2=O)cc1 (stereo unspecified) > 20.6 µM

— PubChem BioAssay (NCATS)
